Source: PubChem
The list is not random: actives were taken first. Their share in the collection is about 0.92%.
AGP1 TOR yeast: alters AGP1-GFP fluorescence in TOR pathway yeast screen | S. cerevisiae AGP1-GFP multiplex flow cytometry, 3 h; GFP as percent of DMSO wells | GFP response vs DMSO, % at 10 µM | 320,000 compounds, 0.02% hits;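 active means GFP response relative to DMSO above a set limit, near screen average plus 3 SD, cut at about 150% in these data; inconclusive means fewer than 70 cells counted for the yeast strain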;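 further: median GFP channel fluorescence of the gated AGP1 strain per well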
LAP4 TOR yeast: modulators of TOR pathway LAP4-GFP in S. cerevisiae; GFP response vs DMSO, % at 10 µM; 320,000 compounds, 0.34% hits; AID 2023; S. cerevisiae LAP4-GFP multiplex, flow cytometry GFP, 3 h; median GFP as percent of DMSO wells;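 active means GFP response vs DMSO above a set limit, about the screen mean plus 3 SD, cut at about 150% in these data; inconclusive means under 70 cell events counted for the yeast strain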
RPL19A-GFP yeast: modulators of TOR pathway RPL19A-GFP in S. cerevisiae. S. cerevisiae RPL19A-GFP strain, flow cytometry, 3 h; hits give low values. percent response vs DMSO, % at 10 µM. 330,000 compounds, 0.3% hits. AID 2025;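 active means percent response vs DMSO below 50%; inconclusive means fewer than 70 events counted for the yeast strain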;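 further: median channel GFP fluorescence of the barcoded RPL19A-GFP strain; ratio of sample median GFP to plate DMSO average so 100% = DMSO; lower means less RPL19A-GFP as with rapamycin TOR inhibition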
MEP2 TOR yeast: alters MEP2-GFP fluorescence in TOR pathway yeast screen. S. cerevisiae MEP2-GFP strain, flow cytometry GFP, 3 h; 100% = DMSO control level. GFP response vs DMSO, % at 10 µM. 330,000 compounds, 0.51% hits. AID 2016;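 active means GFP response versus DMSO above a set limit, roughly screen mean plus 3 SD, cut at about 180% in these data; inconclusive means fewer than 70 cells counted for a yeast strain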;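 further: median GFP fluorescence of the barcode-gated MEP2-GFP cells per well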
CIT2-GFP yeast: alters CIT2-GFP fluorescence in TOR pathway yeast screen; S. cerevisiae CIT2-GFP strain, flow cytometry, 3 h; 100 means same as DMSO wells; GFP response vs DMSO, % at 10 µM; 320,000 compounds, 0.065% hits; AID 2029;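 active means GFP response relative to DMSO above a set limit, near the screen mean plus 3 SD, cut at about 150% in these data; inconclusive means Fewer than 70 cells measured for a yeast strain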;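 further: ratio of well median GFP fluorescence to mean of DMSO wells on the plate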
Starred values were filed as active, the others as inactive; u = inconclusive; x = no result given; [ ] = dose if it differs, or a comment.

SMILES	AGP1 TOR yeast	LAP4 TOR yeast	RPL19A-GFP yeast	MEP2 TOR yeast	CIT2-GFP yeast
COc1ccc(-c2nnc(NC(=O)Cc3ccccc3)o2)cc1	91	92	94	94	94
CCCNc1nc2nc3ccccn3c(=O)c2cc1C(=O)NCCN1CCOCC1	u	97	u	220*[may fluoresce red and violet]	u
CC1(C)CC(=O)C2=C(C1)N(c1ccccc1)C(N)=C(C#N)C2c1cccnc1 (configuration not stated)	106	104	99	105	96
CCOc1ccc(-c2nnc(-c3ccccc3)o2)cc1	x	94	30*[may fluoresce violet]	394*[may fluoresce violet]	u
CC1CCc2c(C(=O)NCc3cccnc3)csc2C1 (configuration not stated)	111	148	122	159	169*
CC(=O)N/N=C/c1cc(C(C)(C)C)cc(/C=N/NC(C)=O)c1O	49	291*[may fluoresce violet]	123	395*[may fluoresce violet]	u
O=C(O)c1ccc(Nc2ccc3nonc3c2[N+](=O)[O-])cc1	u	86	49*[may fluoresce violet]	210*[may fluoresce violet]	u
N=c1c(C(=O)NC2CCCC2)cc2c(=O)n3ccccc3nc2n1CCN1CCOCC1	u	79	37*[may fluoresce violet]	216*[may fluoresce violet]	u
Nc1cnn(Cc2ccccc2F)c1	97	94	98	92	87
N/C(=N\OC(=O)c1ccc(Cl)cc1)c1ccn[nH]1	113	102	96	106	152*
CCC12OC(=N)C(C#N)(C1C)C(C#N)(C#N)C(c1ccccc1)O2 (configuration not stated)	15	95	74	204*[may fluoresce violet]	u
CCCCNC(=O)[C@@](CC)(ONc1ccccc1C(F)(F)F)c1cccc2ccccc12	94	100	91	89	96
O=C(Cn1nnc(-c2ccncc2)n1)N(C1CCCCC1)C1CCCCC1	95	95	95	94	93
COc1ccc(NC(=O)CCC(=O)Nc2nnc(C(F)(F)F)s2)c(OC)c1	101	93	99	100	102
CC(C)CC(=O)N1CCN(c2ccc(NC(=O)c3ccco3)cc2)CC1	99	102	100	104	103
COc1cccc(C(=O)Nc2ccc(NC(C)=O)cc2)c1	89	92	91	97	93
CSc1ccc(-c2cc(=O)c3ccccc3o2)cc1	83	170*	80	99	73
COc1ccccc1NC(=O)CN(Cc1ccco1)C(=O)c1cncc(Br)c1	20	87	49*[may fluoresce violet]	364*[may fluoresce violet]	u
N=c1c(C(=O)NC2CCCCC2)cc2c(=O)n3ccccc3nc2n1Cc1ccco1	u	79	56	243*[may fluoresce violet]	u
Cc1cccnc1NC(=O)C(C)N1C(=O)c2ccccc2C1=O (configuration not stated)	20	101	52	738*[may fluoresce violet]	u
O=C(Cc1cccs1)NNC(=S)NCc1ccc(Cl)cc1	98	96	92	92	103
Cc1nc(SC(C)C(=O)NCC2CCCO2)c2cc(-c3ccccc3)sc2n1 (configuration not stated)	101	100	100	100	92
CCOc1ccccc1N(CC(=O)Nc1cccnc1)S(=O)(=O)c1ccc(C)cc1	110	111	105	101	107
CCC(C)c1ccc(N(C(=O)c2ccco2)C(C(=O)NC2CCCC2)c2cccnc2)cc1 (configuration not stated)	15	71	55	271*[may fluoresce violet]	u
COc1ccccc1N1CCN(CC(O)c2ccccc2)CC1 (configuration not stated)	u	79	46*[may fluoresce violet]	290*[may fluoresce violet]	u
SMILES	AGP1 TOR yeast	LAP4 TOR yeast	RPL19A-GFP yeast	MEP2 TOR yeast	CIT2-GFP yeast
O=C(Nc1ccccc1)c1cc2ccccc2o1	84	101	90	92	81
CCOC(=O)CSc1n[nH]c(NC(=O)NC(C)C)n1	105	100	102	100	102
CCCC(=O)C1=C(O)C(C(=O)OC)C(C)(C)CC1=Nc1cccc2ccccc12 (configuration not stated)	x	91	69	177*[may fluoresce violet]	u
O=C(Cc1ccc(Cl)cc1)Nc1ccc(NC(=O)c2ccccc2)cc1	105	99	101	96	104
Fc1ccc(CNc2ncccn2)cc1	u	60	30*[may fluoresce violet]	190*[may fluoresce violet]	u
COc1ccc(S(=O)(=O)Nc2ccc(Nc3ccccc3)cc2)cc1	110	111	98	101	102
